Measurements reported in the supplement of paper PMC8728848.
The entries come from a sample that favours the strongest signals as a whole.

How the values were obtained:
Assay in all cases: glycan array binding signal (z-score within array); higher = stronger binding
Conditions in all cases: glycan notation: IUPAC condensed, linker removed
Gal6S(b1-4)GlcNAc6S = molecular target: Gal6S(b1-4)GlcNAc6S
Method in brief: (§1)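 Negative Z-scores can be read as non-binding. The Z-score is calculated within each array and then averaged across arrays of one protein sequence at different concentrations or buffers and across linkers. Arrays, 3228 in all, were curated from the Consortium for Functional Glycomics database and kept only where the protein sequence was available.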

[1] = molecular target: GalNAc(b1-3)Gal(a1-4)Gal(b1-4)GlcNAc(b1-3)Gal(b1-4)Glc
Method in brief: as §1

GalNAc4S6S(b1-4)GlcNAc = molecular target: GalNAc4S6S(b1-4)GlcNAc
Method in brief: as §1

Glc(b1-4)Glc = molecular target: Glc(b1-4)Glc
Method in brief: as §1

GlcA(b1-6)Gal = molecular target: GlcA(b1-6)Gal
Method in brief: as §1

[2] = molecular target: GlcNAc(a1-4)Gal(b1-4)GalNAc
Method in brief: as §1

[3] = molecular target: GlcNAc(b1-2)[GlcNAc(b1-6)]Man(a1-6)[GlcNAc(b1-2)Man(a1-3)]Man(b1-4)GlcNAc(b1-4)GlcNAc
Method in brief: as §1

[4] = molecular target: GlcNAc(b1-2)[GlcNAc(b1-6)]Man(a1-6)[GlcNAc(b1-4)][GlcNAc(b1-2)Man(a1-3)]Man(b1-4)GlcNAc(b1-4)GlcNAc
Method in brief: as §1

[5] = molecular target: GlcNAc(b1-4)GlcNAc(b1-4)GlcNAc(b1-4)GlcNAc(b1-4)GlcNAc(b1-4)GlcNAc
Method in brief: as §1

Kdn(a2-3)Gal(b1-3)GalNAc = molecular target: Kdn(a2-3)Gal(b1-3)GalNAc
Method in brief: as §1

[6] = molecular target: Man(a1-2)Man(a1-3)[Man(a1-6)]Man(a1-6)[Man(a1-2)Man(a1-3)]Man(b1-4)GlcNAc(b1-4)GlcNAc
Method in brief: as §1

[7] = molecular target: Neu5Ac(a2-3)Gal(b1-3)GlcNAc6S
Method in brief: as §1

[8] = molecular target: Neu5Ac(a2-3)Gal(b1-3)[GlcNAc(b1-6)]GalNAc
Method in brief: as §1

[9] = molecular target: Neu5Ac(a2-3)Gal(b1-3)[Neu5Ac(a2-6)]GlcNAc(b1-3)[Fuc(a1-3)[Gal(b1-4)]GlcNAc(b1-6)]Gal(b1-4)Glc
Method in brief: as §1

Neu5Ac(a2-3)Gal(b1-4)Glc = molecular target: Neu5Ac(a2-3)Gal(b1-4)Glc
Method in brief: as §1

[10] = molecular target: Neu5Ac(a2-3)Gal(b1-4)GlcNAc(b1-2)Man
Method in brief: as §1

[11] = molecular target: Neu5Ac(a2-3)Gal(b1-4)GlcNAc(b1-3)Gal(b1-4)GlcNAc(b1-2)Man(a1-3)[Neu5Ac(a2-3)Gal(b1-4)GlcNAc(b1-3)Gal(b1-4)GlcNAc(b1-2)Man(a1-6)]Man(b1-4)GlcNAc(b1-4)GlcNAc
Method in brief: as §1

[12] = molecular target: Neu5Ac(a2-3)Gal(b1-4)GlcNAc(b1-3)Gal(b1-4)GlcNAc(b1-3)Gal(b1-4)GlcNAc(b1-2)Man(a1-3)[Neu5Ac(a2-3)Gal(b1-4)GlcNAc(b1-3)Gal(b1-4)GlcNAc(b1-3)Gal(b1-4)GlcNAc(b1-2)Man(a1-6)]GalNAc
Method in brief: as §1

[13] = molecular target: Neu5Ac(a2-3)Gal(b1-4)GlcNAc(b1-3)[Neu5Ac(a2-3)Gal(b1-4)GlcNAc(b1-6)]GalNAc
Method in brief: as §1

[14] = molecular target: Neu5Ac(a2-3)Gal(b1-4)[Fuc(a1-3)]GlcNAc(b1-2)Man
Method in brief: as §1

[15] = molecular target: Neu5Ac(a2-6)Gal(b1-4)GlcNAc(b1-2)Man(a1-3)[GlcNAc(b1-2)Man(a1-6)]Man(b1-4)GlcNAc(b1-4)GlcNAc
Method in brief: as §1

[16] = molecular target: Neu5Ac(a2-6)Gal(b1-4)GlcNAc(b1-2)Man(a1-3)[Neu5Ac(a2-3)Gal(b1-4)GlcNAc(b1-2)Man(a1-6)]Man(b1-4)GlcNAc(b1-4)GlcNAc
Method in brief: as §1

[17] = molecular target: Neu5Ac(a2-6)Gal(b1-4)GlcNAc(b1-2)Man(a1-3)[Neu5Ac(a2-6)Gal(b1-4)GlcNAc(b1-2)Man(a1-6)]Man(b1-4)GlcNAc(b1-4)[Fuc(a1-6)]GlcNAc
Method in brief: as §1

[18] = molecular target: Neu5Ac(a2-6)Gal(b1-4)GlcNAc6S
Method in brief: as §1

[19] = molecular target: Neu5Ac(a2-6)GlcNAc(b1-4)GlcNAc(b1-4)GlcNAc
Method in brief: as §1

[20] = molecular target: Neu5Ac(a2-8)Neu5Gc(a2-3)Gal(b1-4)GlcNAc
Method in brief: as §1

[21] = molecular target: Neu5Ac9Ac(a2-3)Gal(b1-4)GlcNAc
Method in brief: as §1

[22] = molecular target: Neu5Ac9Ac(a2-6)Gal(b1-4)GlcNAc
Method in brief: as §1

[23] = molecular target: Neu5Gc(a2-3)Gal(b1-4)GlcNAc
Method in brief: as §1

B1: Epa2 (Candida glabrata) (protein)
chain: MGSSHHHHHHSSGLVPRGSHMASSKDPTSFPMGCSPQVLKTQPGLAVKLYSYGHPVPGCAYNTYQYPDFPRSGYKKERKLADITGVNGRIDIDLKPNDPCRVLSGNLPSNYNYQNTLTYTNFTMILYGYFQPKVTGYHTFNLEADDLLFMNLGAGNAFDCCRAESTLDNFGNYQSYSIWGTDKATADLTVFLVSGIYYPIRLFYVNRDNNAVLDFSFSTEFNKEIIHDFTSYFFSASDEEQCPGNI
Gal6S(b1-4)GlcNAc6S
  glycan array binding signal (z-score): 2.81
[1]
  glycan array binding signal (z-score): 1.03
GalNAc4S6S(b1-4)GlcNAc
  glycan array binding signal (z-score): 0.176
Glc(b1-4)Glc
  glycan array binding signal (z-score): 0.058
GlcA(b1-6)Gal
  glycan array binding signal (z-score): 0.586
[2]
  glycan array binding signal (z-score): -0.65
[3]
  glycan array binding signal (z-score): -0.896
[4]
  glycan array binding signal (z-score): -0.884
[5]
  glycan array binding signal (z-score): -0.072
Kdn(a2-3)Gal(b1-3)GalNAc
  glycan array binding signal (z-score): 2.25
[6]
  glycan array binding signal (z-score): -1.18
[7]
  glycan array binding signal (z-score): 0.604
[8]
  glycan array binding signal (z-score): -0.044
[9]
  glycan array binding signal (z-score): 0.369
Neu5Ac(a2-3)Gal(b1-4)Glc
  glycan array binding signal (z-score): 0.776
[10]
  glycan array binding signal (z-score): 3.5
[11]
  glycan array binding signal (z-score): 0.377
[12]
  glycan array binding signal (z-score): 2.23
[13]
  glycan array binding signal (z-score): 3.03
[14]
  glycan array binding signal (z-score): -0.325
[15]
  glycan array binding signal (z-score): -0.681
[16]
  glycan array binding signal (z-score): -0.821
[17]
  glycan array binding signal (z-score): -0.149
[18]
  glycan array binding signal (z-score): -0.614
[19]
  glycan array binding signal (z-score): -0.626
[20]
  glycan array binding signal (z-score): -1.11
[21]
  glycan array binding signal (z-score): -0.074
[22]
  glycan array binding signal (z-score): -0.169
[23]
  glycan array binding signal (z-score): -0.248
